Records with an inconclusive call do not appear. Calls of active or inactive are those of the source. How the source made its calls: active means hit-call score of the fitted dose curve at least 0.9, where 1 is the maximum; inconclusive means response in the unintended direction; inactive means score below 0.9.
What was measured:
[1] = Tanguay_ZF_120hpf_MORT_legacy: (Legacy) Oregon State University Tanguay Lab 120 Hour Post-fertilization zebrafish Assay for Mortality (AID 2283633)
Outline: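 Dechorionated Tropical 5D wild-type zebrafish embryos, one per well from 6 hpf, were statically exposed at 28C in the dark until 120 hpf (0.64% DMSO final). Mortality was scored as present/absent by brightfield microscopy, fitted positively versus DMSO.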

[2] = Tanguay_ZF_120hpf_YSE_legacy: (Legacy) Oregon State University Tanguay Lab 120 Hour Post-fertilization zebrafish Assay for Yolk Sac Edema (AID 2283634);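 on AC50: actives raise the incidence of yolk sac edema above the DMSO baseline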
Outline: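 Tropical 5D wild-type embryos, dechorionated with pronase at 4 hpf, were exposed singly from 6 hpf to 120 hpf under static, sealed, dark conditions at 28C with 0.64% DMSO final. Yolk sac edema was scored present/absent by brightfield microscopy.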

[3] = Tanguay_ZF_120hpf_EYE_legacy: (Legacy) Oregon State University Tanguay Lab 120 Hour Post-fertilization zebrafish Assay for Eye Malformation (AID 2283636);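 further: binary presence or absence of eye malformation scored by brightfield in 120 hpf larvae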
Outline: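 5D wild-type embryos, pronase-dechorionated at 4 hpf; static exposure 6–120 hpf, 28C, dark; DMSO 0.64% final; 5uM trimethyltin chloride positive control. Binary eye-defect scoring at 120 hpf; dead embryos not scored.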

[4] = Tanguay_ZF_120hpf_SNOU_legacy: (Legacy) Oregon State University Tanguay Lab 120 Hour Post-fertilization zebrafish Assay for Snout Malformation (AID 2283637)
Outline: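 Binary brightfield scoring of snout malformation at 120 hpf. Dechorionated 5D wild-type embryos, one per well, static exposure from 6 hpf at 28C, sealed and dark; final DMSO 0.64% (vol/vol), DMSO as baseline; 5uM trimethyltin chloride positive control.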

[5] = Tanguay_ZF_120hpf_JAW_legacy: (Legacy) Oregon State University Tanguay Lab 120 Hour Post-fertilization zebrafish Assay for Jaw Malformation (AID 2283638)
Outline: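 Tropical 5D wild-type embryos, dechorionated with pronase at 4 hpf, were placed singly per well at 6 hpf and statically exposed at 28C until 120 hpf (0.64% DMSO final). Jaw malformation scored as present/absent by brightfield microscopy at 120 hpf, analyzed relative to DMSO.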

[6] = Tanguay_ZF_120hpf_OTIC_legacy: (Legacy) Oregon State University Tanguay Lab 120 Hour Post-fertilization zebrafish Assay for Otic Vesicle Malformation (AID 2283639)
Outline: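 Brightfield scoring at 120 hpf, binary present/absent; DMSO negative control, 5uM trimethyltin chloride positive control. Static exposure at 28C, final DMSO 0.64% (vol/vol). Dead embryos not scored for malformation.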

[7] = Tanguay_ZF_120hpf_PE_legacy: (Legacy) Oregon State University Tanguay Lab 120 Hour Post-fertilization zebrafish Assay for Pericardial Edema (AID 2283640);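 on AC50: potency for increased incidence of pericardial edema versus DMSO baseline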
Outline: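 Tropical 5D wild-type zebrafish embryos were exposed statically to 120 hpf at 28C, sealed and foil-covered, in 0.64% DMSO final. Pericardial edema was scored present/absent by brightfield microscopy; dead embryos were not scored.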

[8] = Tanguay_ZF_120hpf_SOMI_legacy: (Legacy) Oregon State University Tanguay Lab 120 Hour Post-fertilization zebrafish Assay for Somite Malformation (AID 2283647)
Outline: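 Tropical 5D wild-type zebrafish embryos, dechorionated with pronase at 4 hpf, were placed singly at 6 hpf and statically exposed until 120 hpf at 28C in 0.64% DMSO. Somite malformation was scored present/absent by brightfield microscopy versus DMSO.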

[9] = Tanguay_ZF_120hpf_AXIS_legacy: (Legacy) Oregon State University Tanguay Lab 120 Hour Post-fertilization zebrafish Assay for Body Axis Malformation (AID 2283635)
Outline: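 Tropical 5D wild-type zebrafish embryos, dechorionated with pronase at 4 hpf, were placed singly in wells at 6 hpf and exposed statically to test chemical (0.64% DMSO final) at 28C until 120 hpf, then scored by brightfield for body axis defects.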

[10] = Tanguay_ZF_120hpf_PFIN_legacy: (Legacy) Oregon State University Tanguay Lab 120 Hour Post-fertilization zebrafish Assay for Pectoral Fin Malformation (AID 2283648);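 further: each larva judged yes or no for fin defect by brightfield with dead larvae skipped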
Outline: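 Binary pectoral fin malformation call at 120 hpf by brightfield microscopy; 5D wild-type zebrafish, chorion removed at 4 hpf, one embryo per well from 6 hpf, static exposure at 28C; DMSO (0.64% final) as baseline.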

[11] = Tanguay_ZF_120hpf_CFIN_legacy: (Legacy) Oregon State University Tanguay Lab 120 Hour Post-fertilization zebrafish Assay for Caudal Fin Malformation (AID 2283649)
Outline: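 Tropical 5D wild-type embryos, dechorionated with pronase at 4 hpf, were placed singly in wells at 6 hpf and statically exposed to compound at 28C until 120 hpf (0.64% DMSO). Caudal fin malformation was scored present/absent by brightfield microscopy.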

[12] = Tanguay_ZF_120hpf_BRAI_legacy: (Legacy) Oregon State University Tanguay Lab 120 Hour Post-fertilization zebrafish Assay for Brain Malformation (AID 2283641)
Outline: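 Tropical 5D wild-type zebrafish embryos were exposed statically in sealed, foil-covered plates at 28C until 120 hpf, with 0.64% (vol/vol) final DMSO. Brain malformation was scored present/absent by brightfield microscopy, relative to DMSO baseline.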

Compound | outcome [1] | outcome [2] | outcome [3] | outcome [4] | outcome [5] | outcome [6] | outcome [7] | outcome [8] | outcome [9] | outcome [10] | outcome [11] | outcome [12] | AC50 [2] | AC50 [6] | AC50 [7] | AC50 [8] | AC50 [10]
COCc1nnc(-c2ccc[n+]([O-])c2)n1-c1c(Cl)c(Cl)cc2[nH]c(=O)c(=O)[nH]c12 | inactive | inactive | inactive | inactive | inactive | inactive | inactive | inactive | – | – | – | – | – | – | – | – | –
CCCCCCOC(=O)CC(CC(=O)OCCCCCC)(OC(=O)CCC)C(=O)OCCCCCC | inactive | inactive | inactive | – | inactive | inactive | inactive | inactive | inactive | inactive | – | – | – | – | – | – | –
NC(=O)N(O)[C@@H]1COc2cc(OCc3ccccc3)ccc21 | inactive | inactive | inactive | inactive | inactive | inactive | inactive | inactive | – | inactive | inactive | – | – | – | – | – | –
COS(C)(=O)=O | inactive | inactive | inactive | inactive | inactive | inactive | inactive | inactive | inactive | inactive | inactive | – | – | – | – | – | –
CC(C)CCCCCCOC(=O)C1CCCCC1C(=O)OCCCCCCC(C)C (stereo not given) | inactive | inactive | inactive | inactive | inactive | – | inactive | inactive | – | inactive | – | inactive | – | – | – | – | –
COc1cc2c(c(OC)c1OC)-c1ccc(OC)c(=O)cc1[C@@H](NC(C)=O)CC2 | inactive | – | inactive | inactive | inactive | – | – | – | inactive | – | – | – | 27.1 µM (active) | 25 µM (active) | 26.2 µM (active) | 25.5 µM (active) | 21 µM (active)
CCOc1ccc2[nH]cc(C(=O)NCc3ccccc3)c(=O)c2n1 | inactive | inactive | inactive | inactive | inactive | inactive | inactive | inactive | inactive | inactive | – | – | – | – | – | – | –
Cn1cc[nH]c1=S | inactive | – | inactive | inactive | inactive | inactive | inactive | inactive | – | – | – | – | – | – | – | – | –
CCCCCOC(C)=O | inactive | inactive | inactive | inactive | inactive | inactive | inactive | inactive | inactive | – | – | – | – | – | – | – | –
CCCOc1ccc(S(=O)(=O)N2CCN(CC)CC2)cc1-c1nc2c(CC)n(Cc3ccccn3)nc2c(=O)[nH]1 | inactive | inactive | inactive | inactive | inactive | inactive | inactive | – | inactive | inactive | – | inactive | – | – | – | – | –
OC[C@H]1O[C@@H]2O[C@H]3[C@H](O)[C@@H](O)[C@@H](O[C@H]4[C@H](O)[C@@H](O)[C@@H](O[C@H]5[C@H](O)[C@@H](O)[C@@H](O[C@H]6[C@H](O)[C@@H](O)[C@@H](O[C@H]7[C@H](O)[C@@H](O)[C@@H](O[C@H]1[C@H](O)[C@H]2O)O[C@@H]7CO)O[C@@H]6CO)O[C@@H]5CO)O[C@@H]4CO)O[C@@H]3CO | inactive | inactive | inactive | inactive | inactive | inactive | inactive | inactive | inactive | inactive | inactive | inactive | – | – | – | – | –

— PubChem BioAssay (EPA / NIEHS)
